# D1 potentiator = Potentiators of Human D1 Dopamine Receptor: qHTS; HEK293 TREx D1 cells, calcium flux, dopamine EC20 potentiation; 360,000 tested, 0.036% active; potentiation, % at 10 µM; D(1A) dopamine receptor (Homo sapiens), P21728; AID 504651, 2011; in the data active means potentiation above about 30%; further: 0% is about no effect
# TRHR enhancer = qHTS for Small Molecule Agonists and Allosteric Enhancers of Human TRH Receptor: Primary Screen for Enhancers | TRHR cells, fluo-8 calcium fluorescence, EC20 TRH enhancement | enhancement, % at 2 µM | 360,000 tested, 0.66% active; in the data active means enhancement above about 30%; further: 0% is about no effect
# Target sequence (P34981 whole entry, looked up): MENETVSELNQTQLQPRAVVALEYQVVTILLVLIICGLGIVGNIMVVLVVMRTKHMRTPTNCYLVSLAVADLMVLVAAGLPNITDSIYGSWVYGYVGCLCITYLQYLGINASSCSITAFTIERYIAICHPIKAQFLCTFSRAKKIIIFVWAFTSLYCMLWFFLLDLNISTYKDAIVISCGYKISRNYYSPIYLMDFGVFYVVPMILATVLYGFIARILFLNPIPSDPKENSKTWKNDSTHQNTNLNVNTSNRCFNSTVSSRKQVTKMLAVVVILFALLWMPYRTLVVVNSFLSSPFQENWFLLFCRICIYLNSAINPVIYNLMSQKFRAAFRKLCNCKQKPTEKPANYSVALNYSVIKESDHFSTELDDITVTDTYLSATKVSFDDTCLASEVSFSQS
#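 Enhancer read-out: after compound pinning and an initial kinetic agonist-mode read, an EC20 of TRH (10 nM final) was injected and fluo-8 calcium signal (Ex 480/Em 530) followed at 1 s/cycle for 100 cycles in TRHR-expressing cells.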
# TRHR ag = qHTS for Small Molecule Agonists and Allosteric Enhancers of Human TRH Receptor: Primary Screen for Agonists; Thyrotropin-releasing hormone receptor (Homo sapiens), P34981; TRHR cells, calcium flux fluo-8, FDSS agonist mode; 360,000 tested, 0.18% active; activation, % at 2 µM; further: 0% is about no effect
#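 In this calcium-flux screen, cells bearing human TRHR are dye-loaded with fluo-8, baselined for 10 cycles, then exposed to library compounds; positive kinetic calcium responses during the agonist phase mark hits, with TRH as control.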
# D1 antag = Antagonist of Human D 1 Dopamine Receptor: qHTS. D(1A) dopamine receptor (Homo sapiens), P21728. activity change, negative = inhibition, % at 10 µM. 360,000 tested, 3.2% active. AID 504652, 2011. HEK293 TREx D1 cells, calcium flux, dopamine EC80; stronger effect = lower value; in the data active means activity change below about -30%; further: on the % scale 0 is the no-effect control and ±100 the full control effect
#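 Tetracycline-induced HEK293 T-REx cells with force-coupled D1 receptor were loaded with a no-wash calcium dye. Compound was added after a 10 s baseline and read kinetically for 180 s; EC80 dopamine was then added and calcium flux followed another 180 s.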
# D1 agonist = Allosteric Agonists of the Human D1 Dopamine Receptor: qHTS; 360,000 tested, 1% active; activation, % at 2 µM; AID 504660, 2011; D(1A) dopamine receptor (Homo sapiens), P21728; HEK293 T-REx D1 cells, calcium flux, agonist mode; further: 0% is about no effect
#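 Agonism was scored from calcium flux recorded over 180 s (1 read/s) after pintool compound addition, following a 10-cycle baseline. Cells were inducible force-coupled HEK293 TREx D1, plated overnight at 30 C and loaded with no-wash calcium dye.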
# * = called active by the depositor; / = no result shown. Compounds with a hit are over-represented: about 4.7% of the library has one in this group of screens. Unless noted, no stated cut-off is given here; in the data, active means activation above about 30%; inactive means the rest.
SMILES,D1 potentiator,TRHR enhancer,TRHR ag,D1 antag,D1 agonist
Cn1nnnc1SCCCNCc1ccc(-c2cccc(Cl)c2)o1,4,6,-1,-57*,100*
Cc1nc2cc(-c3cccc(F)c3)nn2c(C)c1CCC(=O)NC(C)CCc1ccco1 (stereo not given),/,4,0,-35*,5
O=c1c2sc3ccccc3c2n(Cc2ccc(Cl)cc2)c(=O)n1Cc1ccco1,2,-9,0,11,2
COc1ccc(CNC(=O)c2cc3c(=O)[nH]c4ccccc4c3n2C)c(OC)c1,7,6,-1,3,1
COc1cccc(-c2nc(CS(=O)(=O)CC(=O)Nc3ccc(F)cc3F)c(C)o2)c1,-6,30*,0,-4,4
CCOc1ccc(Cn2c(CNS(=O)(=O)c3ccc(Cl)s3)nc3cccnc32)cc1,0,0,0,22,1
O=C(NCCc1ccccc1)c1ccc(Br)o1,9,-4,-1,-5,2
CCc1ccc(-c2cc(C)no2)cc1S(=O)(=O)NCCCN1CCN(c2ccccc2)CC1,-6,-2,0,-67*,17
COc1ccc(C2=NN(c3ccccc3)C(c3ccc(OC)c(OC)c3)C2)cc1 (stereo not given),3,3,4,2,5
Cc1ccc(C(=O)/C=C/Nc2ccc(S(=O)(=O)Nc3cc(C)nc(C)n3)cc2)cc1,-3,-2,0,-57*,8
CC1CCCCC1NS(=O)(=O)c1ccc2c(c1)CC(=O)N2C (stereo not given),3,-5,0,-12,3
COC(=O)[C@@H]1C[C@@H]2CC[C@@H](O)C[C@@H]2N1Cc1ccc(C(F)(F)F)cc1,-2,-1,0,-5,9
COc1cc(NC(=O)CN2C(=O)NC(c3ccccc3)(c3ccccc3)C2=O)cc(OC)c1,2,5,2,-8,9
CCOc1ccc(Nc2nc(N)c([N+](=O)[O-])c(N3CCOCC3)n2)cc1,-6,38*,1,-1,1
Cc1cc(C)n(C(=O)c2cc([N+](=O)[O-])cc([N+](=O)[O-])c2)n1,-1,-1,0,0,2
CCn1cc(CN2CCC(C(=O)Nc3cccc(-c4cccc(OC)c4)c3)CC2)cn1,3,4,0,-3,2
COc1ccc(Cn2c(-c3ccc(C)cc3)nc3c(c(=O)c4ccccc4n3C)c2=O)cc1,3,-4,-1,0,39*
O=C(Nc1ccccc1)c1cccc(N2C(=O)C3C4C=CC(C5CC45)C3C2=O)c1 (stereo not given),4,0,0,-38*,10
COc1ccc(NC(=O)CCC(=O)OCc2ccc(C(=O)Oc3ccc(Cl)cc3)cc2)cc1,-6,0,1,-31*,3
Cc1ccc(C)c(OCC(=O)NNC(=O)CCN2CCN(c3ccccc3)CC2)c1,0,-12,-2,5,1
O=C(NCC1CCCO1)c1c(O)c2cccc3c2n(c1=O)CC3 (stereo not given),7,1,1,1,1
O=C(NCc1cccnc1)c1ccc(CS(=O)(=O)Cc2ccc(Cl)cc2)o1,0,0,0,-4,3
Cc1c(NS(=O)(=O)c2cccc3nsnc23)c(=O)n(-c2ccccc2)n1C,-3,-1,0,-90*,1
COc1ccccc1/C(C)=N/Oc1cc(N)cc([N+](=O)[O-])c1,1,-15,-1,-1,2
Cc1ccccc1CSc1ncc(CO)n1Cc1ccc(F)cc1,-1,12,0,-1,2
SMILES,D1 potentiator,TRHR enhancer,TRHR ag,D1 antag,D1 agonist
COC(=O)c1ccc(Cl)cc1NC(=O)Nc1nnc(N(C)Cc2ccccc2)s1,-2,11,-1,-19,0
O=C(O)c1ccc(S(=O)(=O)N(Cc2ccc(F)cc2)C2CCCCC2)cc1,-5,38*,0,-20,5
O=C(Cc1cccc(C(F)(F)F)c1)NCc1cccc(Cl)c1,-10,-9,-1,-19,2
COc1ccc(CC(=O)OCC(=O)NC(=O)NC2CCCCC2)cc1,-2,39*,0,3,2
COc1cccc(C2CC(C(F)(F)F)n3ncc(C(=O)NCc4ccco4)c3N2)c1 (stereo not given),9,32*,-1,-9,3
COc1ccc(OCC(=O)NNC(=O)c2cc3ccccc3o2)cc1,-7,-1,0,-31*,0
O=C(Cn1c(-c2cccs2)cc2ccccc21)NCc1ccccc1Br,1,11,-1,6,-1
Cc1ccccc1NC(=O)COC(=O)c1ccc(S(C)(=O)=O)c([N+](=O)[O-])c1,-1,-3,0,-3,2
O=C1COc2ccc(-c3cc(-c4ccccc4)c4c(n3)-c3ccccc3OC4)cc2N1,1,5,0,-3,-1
CCN(CC)S(=O)(=O)c1ccc(NC(=O)c2ccc(N(C)S(C)(=O)=O)cc2)cc1,-12,-4,2,-36*,8
COc1cccc(CN(C(=O)COc2ccc(Cl)c(C)c2)C2CCS(=O)(=O)C2)c1 (stereo not given),-1,-4,0,1,5
O=C(CN1N=C(c2ccccc2)CCC1=O)NCc1ccc(F)cc1Cl,-1,11,0,-9,-2
Cc1ccc(NC(=O)C(C)N=C2NS(=O)(=O)c3ccccc32)cc1F (stereo not given),-10,-1,0,-12,5
Cc1ccsc1CCN1C(=O)N(c2ccccc2)C(=O)C1CC(=O)Nc1ccc(Cl)cc1 (stereo not given),-5,0,3,-36*,9
Cc1ccc(S(=O)(=O)Nc2ccc(C(=O)N3CCCC3)cc2)cc1,-5,2,0,-5,6
O=C(Cc1ccccc1)NNc1ccc2ccccc2c1,10,-2,-2,-49*,1
COc1cc(C(=O)OCc2csc(CC(=O)Nc3ccccc3C)n2)ccc1OCC(C)C,11,7,-1,6,7
C=CCSc1nnc(C)c(/C=C/Nc2ccc(Cl)cc2)n1,-2,-3,24,-5,74*
CCN(C(=O)COC(=O)c1c(C)nsc1NC)c1ccccc1,/,-6,0,-3,31*
Cc1cc(N2CCOCC2)ccc1/C=C\[N+](=O)[O-],-2,1,13,11,47*
